Out of some 2,100 compounds screened, about 180 (8.6%) showed an effect of 50% or more. This excerpt belongs to a sample that is enriched for strong results.
Each molecule was assayed on MOLM1 and UCSD/AML1 (averaged) (assay: cell viability relative to DMSO control (POC); higher = less growth inhibition). Conditions: 1 µM; 72 h.
Description: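 Primary viability screen in the 3q26 EVI1-high AML cell lines MOLM1 and UCSD/AML1 (1.5e3 cells/well, 384-well), compounds at 1 uM for 72 h. ATP CellTiter-Glo read-out given as percent of viable cells over DMSO control (POC), averaged over duplicates. DMSO was the negative control and 5 uM etoposide the positive control. This mapping covers the MicroSource Spectrum and Selleck anticancer libraries (drug names).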

Compound	cell viability [%]
CC(=O)O[C@@H]1C[C@@]2(C)[C@H](c3ccoc3)C[C@H]3O[C@]32[C@]2(C)C(=O)C(O)=C3C(C)(C)C(=O)C=C[C@]3(C)[C@@H]12	19.3
CCC12C=CCN3CC[C@@]4(c5ccc(OC)cc5N(C)[C@H]4[C@@](O)(C(=O)OC)[C@@H]1OC(C)=O)[C@@H]32 (stereo partly drawn)	94
CNC(=O)Oc1ccc2c(c1)[C@]1(C)CCN(C)[C@@H]1N2C	106
C[C@H]1CC[C@]2(NC1)O[C@H]1C[C@H]3[C@@H]4CC[C@H]5C[C@@H](O)CC[C@]5(C)[C@H]4CC[C@]3(C)[C@H]1[C@@H]2C	93.3
CC1(C)C(=O)[C@@H]2O[C@@H]2[C@@]2(C)C1C[C@@H](O)[C@]1(C)C2CC[C@@]2(C)[C@H](c3ccoc3)OC(=O)C3OC321 (stereo partly drawn) [1,2alpha-EPOXYDEACETOXYDIHYDROGEDUNIN]	91.4
CC1=CCCC2C1(C)CCC(C)C2(C)CC/C(C)=C/Cn1c[n+](C)c2c(N)ncnc21 (stereo not drawn) [AGELASINE (stereochemistry of diterpene unknown)]	109
C[C@]12C=CC(=O)C=C1CC[C@@H]1[C@@H]2CC[C@]2(C)C(=O)CC[C@@H]12	101
C/C(=C\c1csc(C)n1)[C@@H]1C[C@@H]2O[C@]2(C)CCC[C@H](C)[C@H](O)[C@@H](C)C(=O)C(C)(C)[C@@H](O)CC(=O)O1 [Epothilone B (EPO906)]	13.4
CC1(C)N([O-])[N+](=O)C1(C)Br (stereo not drawn)	109
O=c1ccc2c(O)c3ccoc3cc2o1	91.2
CC(=O)C1CCC2C3CCC4C[C@H](O)CCC4(C)C3C[C@H](O)C12C (stereo partly drawn) [DIHYDROXY (3alpha,12alpha)PREGNAN-20-ONE]	105
C/C=C/c1ccc2c(c1)OCO2	108
CN1CCc2cc3c(cc2C1O)OCO3 (stereo not drawn)	102
CC(C)c1cc2c(c(O)c1O)[C@@]1(C(=O)O)CCCC(C)(C)[C@@H]1CC2	107
CC[C@@]1(O)C[C@H](O[C@H]2C[C@H](N(C)C)[C@H](O)[C@H](C)O2)c2c(cc3c(c2O)C(=O)c2c(O)ccc(O)c2C3=O)[C@H]1C(=O)OC	0.762
COc1cc2c(cc1OC)[C@@H]1C(=O)c3ccc4c(c3O[C@@H]1CO2)CC(C(C)C)O4 (stereo partly drawn)	77.8
CC1(C)C2CC(=O)[C@]3(C)C(CC[C@@]4(C)[C@H](c5ccoc5)OC(=O)[C@H]5O[C@]543)[C@@]2(C)C(=O)C[C@H]1O (stereo partly drawn)	87.6
O=C(NC(=O)c1c(F)cccc1F)Nc1ccc(Cl)cc1	118
C[C@H]1O[C@@H](O[C@H]2[C@@H](O)C[C@H](O[C@H]3[C@@H](O)C[C@H](O[C@H]4CC[C@@]5(C)[C@H](CC[C@@H]6[C@@H]5CC[C@]5(C)[C@@H](C7=CC(=O)OC7)[C@@H](O)C[C@]65O)C4)O[C@@H]3C)O[C@@H]2C)C[C@H](O)[C@@H]1O	3.82
O=C(O)CCC1NCC2CC1CN1CCCCC21 (stereo not drawn)	93.6

Compound	cell viability [%]
CN[C@@H](C)[C@@H](O)c1ccccc1	105
O=C([O-])c1ccccc1-c1c2cc(Br)c(=O)cc-2oc2[c]([Hg+])c([O-])c(Br)cc12.[Na+].[Na+].[OH-]	87.1
CC(=O)O[C@@H]1[C@H]2CC[C@H]3[C@@](C)(O)[C@@H]4C[C@H](O)C(C)(C)[C@@]4(O)[C@H](O)C[C@@]13C[C@@]2(C)O	100
O=C1NC(=O)C(=O)C(=O)N1	100
CCCC(C)C1(CC)C(=O)NC(=S)NC1=O (stereo not drawn)	96.6
CC1=CC(=O)c2c(O)cccc2C1=O	74.6
CC(=O)OC1CCC23C(=O)OC45CCC(C6=CC(=O)OC6)C4(C)CCC2C5CCC3(O)C1 (stereo not drawn)	5.23
CN(C)C(=S)SSC(=S)N(C)C	1.29
Nc1ncn[nH]1	109
C#CCN(C)[C@H](C)Cc1ccccc1	84.3
C#CCOS(=O)OC1CCCCC1Oc1ccc(C(C)(C)C)cc1 (stereo not drawn)	89.9
CNC(C)C(O)c1ccccc1 (stereo not drawn)	96.1
COc1cc2c(cc1OC)[C@@H]1C(=O)c3ccc4oc(C(C)C)cc4c3O[C@@H]1CO2	81.7
C[C@H]1C(=O)O[C@@H]2CCN3CC=C(COC(=O)[C@](C)(O)[C@]1(C)O)[C@H]23	103
Oc1cc(Cl)ccc1Oc1ccc(Cl)cc1Cl	95.1
N#C/C(=C\c1ccc(O)cc1)C(=O)O [alpha-CYANO-4-HYDROXYCINNAMIC ACID]	113
C=C[C@H]1CN2CC[C@H]1C[C@H]2[C@H](O)c1ccnc2ccccc12	105
COP(N)(=O)SC (stereo not drawn)	111
C[C@]12CC[C@H](O)C[C@H]1CC[C@@H]1[C@@H]2CC[C@]2(C)[C@@H](C3=CC(=O)OC3)[C@@H](O)C[C@]12O	99.6
C/C=C(/C)C(=O)O[C@H]1CC[C@@]2(C)[C@@H]3CC[C@H]4[C@]5(O)C[C@H](O)[C@@]6(O)[C@@H](CN7C[C@@H](C)CC[C@H]7[C@@]6(C)O)[C@]5(O)C[C@@]42O[C@]13O	94.9

Compound	cell viability [%]
CC1(C)C2C[C@@H](O)[C@]3(C)C(CC[C@@]4(C)[C@H](c5ccoc5)OC(=O)[C@H]5O[C@]543)[C@@]2(C)[C@@H](O)C[C@H]1O (stereo partly drawn)	106
CC(C)c1ccc2c(c1O)CC[C@H]1C3=C(CC[C@]21C)C(=O)OC3	89.3
CN[C@@H]1[C@@H](O)[C@@H](O[C@@H]2[C@@H](O)[C@H](O[C@H]3O[C@H]([C@@H](C)O)[C@@H](O)[C@H](O)[C@H]3N)[C@@H](N)C[C@H]2N)OC[C@]1(C)O	92
C[C@@]12C(=O)OC(=O)[C@]1(C)[C@H]1CC[C@@H]2O1	101
C[C@@H]1C(=O)O[C@H]2[C@H]1CC[C@@]1(C)C=CC(=O)[C@@]3(C)O[C@@]213 [EPOXY (4,5alpha)-4,5-DIHYDROSANTONIN]	95.7
CCC(C)C(=O)O[C@@H]1C[C@@]2(C)[C@H](c3ccoc3)OC(=O)CC23OC2(C)O[C@]14[C@]1(C)[C@@H](CC(=O)OC)C5(C)CC1(O)[C@](O)(C5OC(=O)C1(C)OC1C)[C@@H](OC(C)=O)[C@]34O2 (stereo partly drawn)	95.6
O=C(O)CC[N+](=O)[O-] [BOVINOCIDIN (3-nitropropionic acid)]	94.6
CC1(C)C(=O)C=C[C@]2(C)[C@H]3CC[C@@]4(C)[C@H](c5ccoc5)OC(=O)[C@H]5O[C@]54[C@]3(C)[C@H](O)C[C@@H]12	98.3
CC[C@@H](C)C(=O)O[C@H]1[C@H](O)[C@H]2[C@@H](CN3C[C@@H](C)CC[C@H]3[C@@]2(C)O)[C@@H]2C[C@]34O[C@]5(O)[C@@H](OC(=O)[C@@](C)(O)CC)CC[C@@]3(C)[C@@H]5[C@@H](OC(C)=O)[C@@H](OC(C)=O)[C@H]4[C@@]21O	89.1
C[C@]12CC[C@H](O)C[C@@H]1CC[C@@H]1[C@@H]2CC[C@]2(C)C(=O)CC[C@@H]12	98.7
CC[C@@]1(O)C(=O)OCc2c1cc1n(c2=O)Cc2cc3ccccc3nc2-1	1.42
C/C(=C\c1csc(C)n1)[C@@H]1C[C@@H]2O[C@@H]2CCC[C@H](C)[C@H](O)[C@@H](C)C(=O)C(C)(C)[C@@H](O)CC(=O)O1 [Epothilone A]	18.5
C[C@H]1O[C@H](O[C@H]2[C@H](O)[C@@H](O)[C@@H](O)[C@H](O)[C@@H]2O)[C@@H](N)C[C@@H]1NC(=N)C(=O)O	103
CC(C)=CCCC1(C)C=Cc2c(O)c3c(c(CC=C(C)C)c2O1)OC12C(CC4CC1C(C)(C)OC2(C/C=C(/C)C(=O)O)C4O)C3=O (stereo not drawn)	94.1
CCSCC[C@H](N)C(=O)O	99.2
C[C@@H](N)[C@@H](O)c1ccccc1	106
COC(=O)C1=CCCN(C)C1	98.5
CN1C[C@H](C(=O)N[C@]2(C)O[C@@]3(O)[C@@H]4CCCN4C(=O)[C@H](Cc4ccccc4)N3C2=O)C[C@@H]2c3cccc4[nH]cc(c34)C[C@H]21	112

— the supplement of paper PMC11150407
